In PMC4336329 (PLoS ONE, 2015):
Among all 310,000 compounds or so, about 14,000 (4.5%) showed an effect of 50% or more. The effect is printed as a negative number. The sample as a whole holds a higher share of strong results than the screen did.

Target: human ether-à-go-go-related gene (hERG) potassium channel (human, UniProt Q12809)
Test: primary screen, population patch clamp on CHO cells stably expressing hERG; higher = less effect of the substance
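Note: peak tail current of the secondary pulse compared with the same well before compound.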

Sequence of human ether-à-go-go-related gene (hERG) potassium channel (Q12809 whole entry, looked up): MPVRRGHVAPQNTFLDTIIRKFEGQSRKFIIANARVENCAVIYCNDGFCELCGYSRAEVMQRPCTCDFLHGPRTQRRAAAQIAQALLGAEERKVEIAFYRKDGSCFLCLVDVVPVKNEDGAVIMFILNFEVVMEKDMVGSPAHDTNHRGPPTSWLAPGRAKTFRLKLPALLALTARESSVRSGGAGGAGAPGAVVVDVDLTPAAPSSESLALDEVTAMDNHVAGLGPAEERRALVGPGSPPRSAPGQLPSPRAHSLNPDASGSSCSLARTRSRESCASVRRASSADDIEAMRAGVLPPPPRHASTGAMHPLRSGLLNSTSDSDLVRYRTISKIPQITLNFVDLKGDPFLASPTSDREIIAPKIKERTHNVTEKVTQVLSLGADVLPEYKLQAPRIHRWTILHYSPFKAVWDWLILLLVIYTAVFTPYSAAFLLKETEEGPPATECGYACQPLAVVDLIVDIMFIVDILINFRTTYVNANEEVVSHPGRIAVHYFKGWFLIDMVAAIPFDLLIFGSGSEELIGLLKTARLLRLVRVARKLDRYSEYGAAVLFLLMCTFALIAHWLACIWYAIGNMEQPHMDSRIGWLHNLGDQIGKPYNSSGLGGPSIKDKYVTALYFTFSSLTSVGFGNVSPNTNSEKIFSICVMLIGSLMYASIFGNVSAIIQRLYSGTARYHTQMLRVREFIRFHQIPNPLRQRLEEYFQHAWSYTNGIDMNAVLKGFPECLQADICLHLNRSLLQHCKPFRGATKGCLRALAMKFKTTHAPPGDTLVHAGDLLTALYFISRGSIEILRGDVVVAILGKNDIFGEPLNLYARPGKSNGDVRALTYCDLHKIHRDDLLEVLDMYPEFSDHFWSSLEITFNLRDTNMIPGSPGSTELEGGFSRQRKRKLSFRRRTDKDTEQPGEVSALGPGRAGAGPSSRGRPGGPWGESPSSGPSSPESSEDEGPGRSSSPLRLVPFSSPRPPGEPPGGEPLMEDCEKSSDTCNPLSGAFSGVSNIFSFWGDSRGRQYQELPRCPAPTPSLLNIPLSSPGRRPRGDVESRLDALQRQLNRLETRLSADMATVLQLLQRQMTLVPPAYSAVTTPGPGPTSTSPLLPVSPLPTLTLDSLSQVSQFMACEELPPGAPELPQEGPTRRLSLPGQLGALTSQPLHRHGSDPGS

Structure (SMILES) | hERG current change (%, negative = inhibition) at 10uM [%]
COc1cccc(-c2cccc(NC(=O)C3CCN(Cc4nccs4)CC3)c2)c1 | -37.1
CN(C)S(=O)(=O)c1cccc(C(=O)NC2CCSc3ccccc32)c1 (stereo not shown) | -5.74
Cc1ccc(-n2c(C)cc(C(=O)NS(=O)(=O)c3ccc(C)cc3)c2C)cc1 | -30.8
O=C(CC1N=C2c3ccccc3N=C(SCc3ccc(Cl)cc3)N2C1=O)NCc1ccco1 (stereo not shown) | -75.3
CC1Oc2ccccc2N(CC(=O)NCc2ccccc2)C1=O (stereo not shown) | 6.53
CC1(c2ccccc2)NC(=S)N2C1NC(=S)N2c1ccccc1 (stereo not shown) | 10.2
O=C(NCCCN1CCN(c2ccccc2F)CC1)Nc1ccccc1[N+](=O)[O-] | -72.1
CCSc1nnc(NC(=O)c2cccs2)s1 | -8.23
O=C(O)c1cc([N+](=O)[O-])ccc1C(=O)Nc1ccccc1 | 12.7
COc1cc(S(=O)(=O)NCCN2CCOCC2)ccc1-n1cnnn1 | 17.5
C[C@]12CC[C@@H](O)C[C@@H]1CC[C@@H]1[C@@H]2CC[C@]2(C)[C@@H](O)CC[C@@H]12 | 19.8
Cc1ccc(-n2c(N)cc(=O)nc2SCC(=O)NC2CCCCC2)cc1C | 8.7
COc1ccc(CCn2c(=N)c(C(=O)NCC3CCCO3)cc3c(=O)n4cccc(C)c4nc32)cc1OC (stereo not shown) | -80.9
CCc1nnc(NC(=O)CCC(=O)NC2CCCC2)s1 | -3.36
O=C(CN1C(=O)NC(Cc2ccccc2)C1=O)Nc1ccc(F)cc1 (stereo not shown) | -7.41
CCOC(=O)N1CCC(NC(=O)c2cc3c(=O)[nH]c4ccccc4c3n2C)CC1 | -3.23
CCN(CC)CCNC(=O)c1ccc(NC(=O)C2CCN(c3ncnc4sc(C)c(C)c34)CC2)cc1 | -29.8
COc1ccc(CNc2ccc(Cl)cc2)cc1Cn1ccnc1 | -20.3
Cc1ccc(CNC(=O)c2cc3c(=O)n4ccccc4nc3n(CC3CCCO3)c2=N)cc1 (stereo not shown) | -81.3
COc1ccc(C(=O)NCc2cccnc2)cc1 | -1.7

Structure (SMILES) | hERG current change (%, negative = inhibition) at 10uM [%]
Cn1nnc(NC(=O)c2ccc3ccccc3c2)n1 | 5.99
Cc1nc2ccccc2c(=O)n1-c1ccc(NS(=O)(=O)c2cc(F)ccc2F)cc1 | -11.7
O=C(NC(CC(=O)N1CCCC(C(F)(F)F)C1)c1ccccc1)c1ccccc1Cl (stereo not shown) | -8.81
Oc1nc(Nc2ccc(Cl)cc2Cl)sc1/C=C1\C=Nc2ccccc21 | 9.08
COc1ccc(Cl)cc1NC(=O)C1CCCN(c2ncnc3c2nc2n3CCCCC2)C1 (stereo not shown) | -37.6
Cn1c(C(=O)N2CCC(C(=O)N3CCN(Cc4ccc5c(c4)OCO5)CC3)CC2)cc2sccc21 | -60.6
Cc1noc(NS(=O)(=O)c2ccc(NC(=O)C34CCC(CC3)C4)cc2)c1C | -9.55
O=C(NCc1ccccc1CN1CCCC1)c1cc2cc(Cl)ccc2o1 | -74.6
CN(C)C(=O)CCC(=O)N1CCCCC1C(=O)Nc1ccc(Oc2ccccc2F)cc1 (stereo not shown) | -43.9
O=C(N/N=C/c1c[nH]c2ccc(Br)cc12)C1CC1 | 4.6
N#C/C(=C\c1cccc(OCC(=O)O)c1)c1nc2ccccc2[nH]1 | 19.6
CCOC(=O)Cc1csc(NC(=O)CCCN2C(=O)c3ccccc3C2=O)n1 | 12.2
Cc1ccccc1Nc1nnc(-c2ccc(C(=O)NCCO)cc2)c2ccccc12 | -65.9
Cc1c(C(O)CN2CCC(C(N)=O)CC2)c2ccccc2n1C (stereo not shown) | -3.73
COc1ccc(-n2c(SCC(=O)NCc3cccs3)nnc2-c2ccoc2C)cc1 | -78
O=C(c1ccccc1-c1nc(-c2ccc(F)cc2)no1)N1CCCC1 | -30.8
CCCOC(=O)c1ccc(NC(=O)COC)cc1 | 1.07
O=C(c1cc(C(=O)NCc2ccccc2)c(=O)n(Cc2ccccc2)c1)c1cc(Cl)ccc1O | -0.908
COc1ccc(-c2nc(C(=O)NCC3CCCO3)cc3c2[nH]c2ccccc23)cc1 (stereo not shown) | -2.81
CCOc1cccc(C(=O)Nc2ccc3oc(-c4cccnc4)nc3c2)c1 | -9.4
